Experiment [1] is described as follows: Wnt pathway potentiators raising nuclear beta-catenin – imaging, WNT3A-conditioned medium, mouse C2C12, NPC library, primary screen (AID 1117326; in the data active = nuclear beta-catenin stimulation mostly above about 4.2%, no sharp cut-off; inactive = mostly below about 10%). The note with it: stronger effect = higher value.
Experiment [2] is described as follows: stimulators of insulin release from INS-1E, primary screen, cell-based, 5 mM glucose, NPC library (AID 1117329;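 active = compound raises insulin release from rat beta cells at 5 mM glucose, no numeric limit stated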). As to conditions: rat INS-1E insulin secretion, at 10 µM, stronger effect = higher value.
A short description of experiment [3]: growth inhibition of GSK3B-pretreated HCT116 cells – cell-based, CellTiter-Glo, 0.2 to 20 µM (AID 1117336;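 active = compounds lowering colon cancer cell viability after pretreatment blocking the GSK3B kinase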). The note with it: HCT116 viability after GSK3B inhibitor, at 20 µM, stronger effect = higher value. (In general: Cellular ATP, detected with luciferase, serves as a proxy for viable cell number.)
Experiment [4] can be described thus: inhibition of endothelial tube formation, primary screen, imaging, VEGF stimulated, CD31 staining, tube area, NPC library (AID 1117340;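 active = compound that reduces growth-factor-driven endothelial tube area in a mixed cell culture, no cutoff stated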). The note with it: VEGF-stimulated ADSC/ECFC co-culture, at 10 µM, stronger effect = higher value.
A short description of experiment [5]: GLP1 release stimulators, primary, NCI-H716, NPC library (AID 1117341;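 active = compound raises GLP1 secretion from the human gut endocrine cells, with no numeric limit stated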). The note with it: NCI-H716 cells, at 10 µM, stronger effect = higher value.
The nature of experiment [6]: HCT116 colon cancer cell growth inhibition, primary screen, CellTiter-Glo luminescence, NPC library (AID 1117342;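 active = compounds that lower survival of HCT116 colon cancer cells in the luminescence readout, no numeric limit stated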). The note with it: at 20 µM (top of the series).
A short description of experiment [7]: reduced SW480 viability measured with CellTiter-Glo, NPC library, primary (AID 1117343;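 active = compounds that lower viability of the colon cancer cells in the luminescence readout, with no numeric limit stated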). The note with it: CellTiter-Glo luminescence; at 20 µM (top of the series) unless noted.
Experiment [8] can be described thus: NPC library primary testing for decreased DLD-1 cell viability via CellTiter-Glo (AID 1117346;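 active = compounds that lower survival of DLD-1 colon cancer cells in the luminescence readout, no cutoff given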). The note with it: DLD-1 viability, CellTiter-Glo luminescence; at 20 µM (top of the series).
In experiment [9] the test system is Aerobactin synthetase IucA (Klebsiella pneumoniae). Description: inhibition of K. pneumoniae IucA enzyme – biochemical, Tocris library, absorbance (AID 1345561; call rule not given here;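 also: 100% = enzyme without compound and 0% = no enzyme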). As to conditions: purified IucA enzyme assay, absorbance (OD) read-out; stronger effect = lower value;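 tested at 8 µM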.
Experiment [10] in a line: viability loss in pontine glioma line – cell-based, SU-DIPG-XVII, MIPE5.0, CellTiter-Glo, qHTS, dose response (AID 1347060; cut-off not given, nearly all actives have AC50 up to about 26 µM). As to conditions: CellTiter-Glo ATP luminescence.
The nature of experiment [11]: viability loss in pontine glioma line – cell-based, SU-DIPG-XIII, MIPE4.0, CellTiter-Glo, qHTS, dose response (AID 1347061; cut-off not given, nearly all actives have AC50 up to about 37 µM;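 also: cells exposed to compound for 48 hours before readout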). As to conditions: CellTiter-Glo ATP luminescence.
Experiment [12] is described as follows: growth inhibition of DIPG cells – cell-based, MIPE4.0 library, CellTiter-Glo luminescence, qHTS (AID 1347066; cut-off not given, nearly all actives have AC50 up to about 30 µM;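 also: cells exposed to compound for 48 hours before readout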). As to conditions: SU-DIPG-VI viability, CellTiter-Glo ATP luminescence.
The nature of experiment [13]: growth inhibition of DIPG cells – cell-based, MIPE5.0 library, qHTS (AID 1347068; cut-off not given, nearly all actives have IC50 up to about 30 µM). As to conditions: SU-DIPG-XXV viability. Background: Quantitative high-throughput screening tests each substance at several concentrations.
Experiment [14] is described as follows: viability loss with induced miR-34 in A549 – imaging, A549 dox-inducible miR-34, nuclei and caspase counts, primary screen (AID 1347080;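 active = compounds whose cell count with miR-34 switched on is under 0.7 times the count with it off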). The note with it: A549 miR-34 inducible, Hoechst nuclei count, 48 h.
Experiment [15] in a line: galactose survival enhancers in mitochondrial complex I cybrids – cell-based, galactose medium, ATP luminescence, primary screen (AID 1645843).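 Also: positive z means more ATP and so rescue of galactose-driven cybrid death.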 The note with it: complex I mutant cybrid cells, 72 h, stronger effect = higher value.
The nature of experiment [16]: MELAS cybrid and Rieske KO viability enhancers – cell-based, MELAS cybrids, Rieske KO mouse fibroblasts, CellTiter-Glo, primary screen (AID 1508586;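 active = mean z-score across replicates of 1.96 or higher in either the MELAS or the Rieske mutant cell line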;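 also: z relative to plate mean and SD of compound and empty wells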). As to conditions: low glucose.
The mark [17] stands for this setting: stronger effect = lower value, cell number ratio, induced over uninduced.
Where [18] appears, read: measured here: relative caspase fold change +Dox/-Dox.
Where [19] appears, read: measured here: total cells with miR-34 induction, stronger effect = lower value.
Where [20] appears, read: measured here: total cells without miR-34 induction.

What is called remaining activity is the signal under treatment as a percentage of the control signal.

Each structure is given as a SMILES string. Where “and” joins values, the source holds several entries; their conditions need not be identical. Equal values may be shown once. Results filed as inconclusive are left out. More than one record can exist for a structure, and the calls need not agree. Calls of active or inactive are those of the source.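 The calls were made as follows, unless noted: active = z-score of at least 1.8 in each of two replicates, scored against plate mean and spread of sample wells; inactive = the rest.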

As for `COC(=O)[C@@H]1CC2=CC(=O)CC[C@]2(C)[C@@]23O[C@@H]2C[C@@]2(C)[C@@H](CC[C@@]24CCC(=O)O4)[C@H]13`, the nuclear beta-catenin stimulation is -0.1% (inactive) in experiment [1] (at 10 µM) and 1.3% in experiment [1] (stimulation, at 2 µM). In addition, the insulin secretion stimulation in [2] is -0.55% (inactive). In addition, the viability decrease in experiment [3] was -0.7% (inactive). Further, the tube area decrease in [4] was 23.1% (inactive). The GLP1 secretion stimulation in experiment [5] was -1.5% (inactive). Further, the inhibition of viability in experiment [6] was -5.5% (inactive). In addition, the viability decrease (inhibition) in [7] is 24.4% (inactive); in experiment [8] it was -7.2% (inactive). Moreover, the remaining activity in experiment [9] is 96.4% (inactive). For the same compound, the result in experiment [10], in experiment [11], in [12] and in [13] was inactive. The fold change in experiment [14] (setting [17]) was 0.96 (inactive); in [14] (setting [18]), 1.45. Also, the cell count in [14] (setting [19]) was found to be 9220; in experiment [14] (setting [20]), 9600. The z-score in [15] was -0.005 (inactive).
For `O=C1c2ccccc2S(=O)(=O)N1CCCCN1CCN(c2ncccn2)CC1`, the nuclear beta-catenin stimulation in [1] (at 10 µM) was -1.2% (inactive); in [1] (stimulation, at 2 µM) it was 1.3%. Further, the insulin secretion stimulation in [2] is 3.3% (inactive). In addition, the viability decrease in [3] was -7% (inactive). Moreover, the tube area decrease in experiment [4] is 4.9% (inactive). The GLP1 secretion stimulation in [5] was -1.9% (inactive). Moreover, the inhibition of viability in experiment [6] was 7.2% (inactive). For the same compound, the viability decrease (inhibition) in [7] is -2.4% (active); in experiment [8], -2.8% (inactive). In experiment [9], the remaining activity was 111% (inactive). Further, the fold change is 0.855 (inactive) in experiment [14] (setting [17]) and 1.78 in experiment [14] (setting [18]). Besides, the cell count in experiment [14] (setting [19]) is 8330; in experiment [14] (setting [20]), 9750. Further, the z-score in [16] (MELAS cybrid survival, CellTiter-Glo 48 h, stronger effect = higher value) is -0.295 (inactive); in experiment [16] (Rieske KO mouse fibroblast survival, CellTiter-Glo 72 h) it was -0.0604; in experiment [15], 0.135 (inactive).
For `OC(CN1CCC(Cc2ccc(F)cc2)CC1)c1ccc(Cl)cc1` (stereo not drawn), the nuclear beta-catenin stimulation in experiment [1] (at 10 µM) was 2% (inactive); in [1] (stimulation, at 2 µM) it was 2.8%. Moreover, the insulin secretion stimulation in [2] is 2.2% (inactive). The viability decrease in experiment [3] was 78.9% (active). The tube area decrease in [4] was -4.2% (inactive). The GLP1 secretion stimulation in experiment [5] is 2.9% (inactive). In [6], the inhibition of viability was 78.6% (active). For the same compound, the viability decrease (inhibition) was 67.1% (active) in experiment [7] and 75.2% (active) in experiment [8]. For the same compound, the remaining activity in [9] was 78.5% (inactive). For the same compound, the compound was classed as inactive in experiment [11] and in experiment [12]. Moreover, the fold change is 1.15 (inactive) and 0.894 (inactive) in [14] (setting [17]); 0.858 and 1.23 in experiment [14] (setting [18]). The cell count is 6880 and 8360 in [14] (setting [19]); 6000 and 9350 in experiment [14] (setting [20]). The z-score in experiment [15] is -0.6 (inactive) and 0.185 (inactive).
`COCC(=O)O[C@]1(CCN(C)CCCc2nc3ccccc3[nH]2)CCc2cc(F)ccc2[C@@H]1C(C)C`: the nuclear beta-catenin stimulation in experiment [1] (at 10 µM) was 14.4% (inactive); in [1] (stimulation, at 2 µM), -2.2%. For the same compound, the insulin secretion stimulation in experiment [2] is 3.5% (inactive). In experiment [3], the viability decrease is 107% (active). Further, in [4], the tube area decrease was 67.6% (active). Besides, the GLP1 secretion stimulation in experiment [5] was 20.1% (active). Moreover, the inhibition of viability in experiment [6] was 110% (active). Besides, the viability decrease (inhibition) was 130% (active) in experiment [7] and 101% (active) in experiment [8]. For the same compound, the remaining activity in experiment [9] is 86.1% (inactive). Also, the fold change in [14] (setting [17]) was 0.582 (active) and 1.03 (inactive); in experiment [14] (setting [18]), 0.681 and 1.08. Moreover, the cell count was 108 and 550 in [14] (setting [19]); 186 and 534 in experiment [14] (setting [20]). In experiment [15], the z-score was -1.29 (inactive) and -0.675 (inactive).
In the case of `NCCNC(=O)c1ccc(Cl)cn1`, the nuclear beta-catenin stimulation in experiment [1] (at 10 µM) is 1.5% (inactive); in experiment [1] (stimulation, at 2 µM), 0.2%. Also, in experiment [2], the insulin secretion stimulation is -1.7% (inactive). For the same compound, in experiment [3], the viability decrease was -5.05% (inactive). In addition, the tube area decrease in experiment [4] is -14.8% (inactive). For the same compound, the GLP1 secretion stimulation in experiment [5] was -1.7% (inactive). Also, in [6], the inhibition of viability is -6.5% (inactive). The viability decrease (inhibition) in experiment [7] is 16.3% (inactive); in experiment [8] it was -10.3% (inactive). For the same compound, in experiment [9], the remaining activity is 98% (inactive). In addition, the fold change in experiment [14] (setting [17]) was 0.873 (inactive); in [14] (setting [18]), 1.55. In addition, the cell count in experiment [14] (setting [19]) came out at 8230; in experiment [14] (setting [20]), 9430. The z-score in experiment [15] is 0.045 (inactive).

Source of the values: PubChem BioAssay.
